# The campaign covered roughly 370,000 compounds. About 4,700 (1.3%) were called active.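 The calls were made as follows: active = inhibition above the plate cutoff, the mean of all test compounds on that plate plus 3 SD (cut at about 35% in these data); inactive = the rest.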 Many of the other results were omitted from the sample, so actives are more common in it than they were.
# Experiment: binders of r(CAG) RNA repeats, primary screen, biochemical, fluorescence (AID 651821);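 also: 0% = DMSO alone and 100% = 100 µM mitoxantrone as full dye displacement; higher means more dye released from RNA so lower well fluorescence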
# Details: r(CAG) RNA repeat, TO-PRO-1 dye displacement fluorescence; at 3 µM; hits give high values
row,SMILES,inhibition
1,COC(=O)C1=C(C)N(Cc2ccc(C(F)(F)F)cc2)C(=NCc2ccc(C(F)(F)F)cc2)NC1c1cccc(Cl)c1 (configuration not stated),2.08% (inactive)
2,O=c1oc(-c2ccccc2NS(=O)(=O)c2ccc(Cl)cc2)nc2ccccc12,39.1% (active)
3,Cc1ccc(C)c(Cn2nnc3c(=O)[nH]c(C(=O)Nc4ccc(F)cc4)nc32)c1,60.2% (active)
4,COc1cc(/C=C/C(=O)OCC(=O)Nc2cccc(Oc3ccccc3)c2)ccc1O,15.1% (inactive)
5,COC(=O)c1c(NC(=O)C2CC(C)=C(C)CC2C(=O)O)sc2c1CCCCC2 (configuration not stated),53.5% (active)
6,Cc1ccc(-n2c(SCC(=O)Nc3cccc4ccccc34)nnc2-c2ccccn2)cc1,3.79% (inactive)
7,CN(C)Cc1ccc(F)cc1Sc1cc(Cl)ccc1Cl,-7.65% (inactive)
8,O=S(=O)(Nc1ccc(O)c2ccccc12)c1ccc(OC(F)(F)F)cc1,39% (active)
9,CC(C)[C@@H](C)/C=C/[C@@H](C)[C@H]1CC[C@@H]2[C@]1(C)CCC1[C@]23C=C[C@]2(C[C@@H](O)CC[C@]12C)N(c1ccc([N+](=O)[O-])cn1)O3 (some centres not stated),27.1% (inactive)
10,COc1cccc(CNC(=O)CNS(=O)(=O)c2ccc3nc(C)sc3c2)c1OC,0.91% (inactive)
11,COc1ccc(-c2nc3ccc(Br)cn3c2Cc2ccc(C)cc2)cc1OC,40.1% (active)
12,CN(C(N)=NC(=O)/C=C/c1ccccc1)C(C#Cc1ccccc1)Cc1ccccc1 (configuration not stated),3.26% (inactive)
13,C=CCN1C(C(=O)OC)CN(Cc2cn(Cc3ccccc3)nn2)CCS1(=O)=O (configuration not stated),3.76% (inactive)
14,CCc1nnc(NC(=O)C2CCCN2S(=O)(=O)c2ccccc2)s1 (configuration not stated),-1.9% (inactive)
15,O=C(CCn1nnc2ccccc2c1=O)N[C@@H](Cc1c[nH]c2ccccc12)C(=O)O,2.19% (inactive)
16,COc1ccc(NC(=O)CC2COc3ccccc3O2)c(OC)c1 (configuration not stated),-0.79% (inactive)
17,CC(=O)O[C@H]1CC[C@@]2(C)[C@@H](CC[C@@H]3[C@@H]2CC[C@]2(C)[C@@H](C(C)(C)O)C[C@@H]32)C1,5.36% (inactive)
18,CC(=O)c1ccc(Nc2nc(C(N)c3ccccc3Cl)cs2)cc1 (configuration not stated),2.58% (inactive)
19,Cc1coc2cc3oc(=O)c(CCC(=O)O)c(C)c3cc12,-1.41% (inactive)
20,CSCC[C@H](NC(=O)OC(C)(C)C)C(=O)N/N=C/c1cc2ccc(C)cc2nc1Cl,3.07% (inactive)
21,CSc1ccc(CN(C)CC(=O)NCc2ccc(F)cc2)cc1,-7.36% (inactive)

row,SMILES,inhibition
1,CCCCCCCCNS(=O)(=O)/C=C/c1cc(C)ccc1CNC(=O)OC(C)(C)C,5.11% (inactive)
2,Cc1ccc(N=C2NC(=O)/C(=C/C=C/c3ccco3)S2)cc1C,58% (active)
3,CC(C)(C)OC(=O)NCCc1ccccc1/C=C/S(=O)(=O)NCc1ccc(F)cc1,3.67% (inactive)
4,Cc1cccc(C(=O)Nc2c(-c3ccc(F)cc3)nc3ncccn23)c1,0.58% (inactive)
5,Cc1ccc(NC(=O)Nc2cc(C)nn2-c2ccccc2)cc1,0.22% (inactive)
6,O=C(O)C1CCCN1S(=O)(=O)c1ccc(Br)cc1 (configuration not stated),-0.5% (inactive)
7,Cc1ccc(CNC(=O)Nc2nnc([C@H]3C[C@H](O)[C@@H](CO)O3)s2)cc1,6.41% (inactive)
8,O=C(CN1CCCc2ccccc21)NCc1ccc(F)cc1,5.24% (inactive)
9,Cc1ccc(CSc2nsc(C)c2C#N)cc1,-2.07% (inactive)
10,O=C(c1cccnc1)N(c1cc2sc(=O)oc2c2ccccc12)S(=O)(=O)c1ccccc1,80.7% (active)
11,Cc1ccc(-n2c(COc3ccccc3)nnc2SCC(=O)Nc2ccc3c(c2)OCCO3)cc1,7.21% (inactive)
12,CCOC(=O)Cc1csc(SCC(=O)NC(C)C23CC4CC(CC(C4)C2)C3)n1 (configuration not stated),-11.4% (inactive)
13,O=C(Nc1nncs1)c1cccc(S(=O)(=O)N2CCCCC2)c1,0.89% (inactive)
14,Cc1c(-c2ccccc2)n[nH]c1C(=O)N=Nc1c(O)[nH]c2ccccc12,36.8% (active)
15,CCOC(=O)[C@]12CCCCC/C=C\1N(Cc1ccc(OC)cc1)C(=O)[C@H]2CC(=O)NCCCN1CCCC1=O,0.52% (inactive)
16,COc1ccc(C(CNC(=O)c2cccc(S(=O)(=O)Nc3ccccc3Cl)c2)N2CCOCC2)cc1 (configuration not stated),46.8% (active)
17,NC(c1csc(NC(=O)Nc2ccccc2Oc2ccccc2)n1)c1ccccc1Cl (configuration not stated),14% (inactive)
18,C#Cc1ccc(NC(=O)C2(C)CCN2C(=O)Cc2ccc(-c3ccccc3)cc2)cc1 (configuration not stated),9.25% (inactive)
19,O=C(CN1CCN(c2ncc(C(F)(F)F)cc2Cl)CC1)Nc1ccc2c(c1)OCO2,-4.82% (inactive)
20,COc1cc(=O)[nH]c(=O)n1C(=O)Cc1ccccc1,5.86% (inactive)
21,CC(NCC(=O)Nc1cc(Cl)cc(Cl)c1)c1ccccc1 (configuration not stated),-5.58% (inactive)

row,SMILES,inhibition
1,COc1cccc(-c2nn(-c3ccccc3)cc2/C=C(\C#N)C(=O)NCCCn2ccnc2)c1,4.33% (inactive)
2,CSc1nsc(SCC(=O)Nc2cc(C(=O)O)ccc2C)n1,7.69% (inactive)
3,CCOC(=O)c1c(-c2ccc(-c3ccccc3)cc2)csc1NC(=O)CCC(=O)O,43.3% (active)
4,CC(C)[C@H](NC(=O)OCc1ccccc1)C(=O)OCc1ccccc1,-7.02% (inactive)
5,CC1=CC2=NC(=O)/C(=C/c3coc4ccccc4c3=O)C(=N)N2O1,-66.6% (inactive)
6,COc1ccccc1CCNC(=O)C1CCN(c2nc(C)cc(C)n2)CC1,-2.28% (inactive)
7,CCc1nn(CCCC(=O)NC(C)c2ccccc2)c(=O)c2cc3occc3n12 (configuration not stated),-1.26% (inactive)
8,COC(=O)c1ccccc1-n1cc(COC(=O)NCCc2ccccc2)nn1,1.18% (inactive)
9,CCCCNC(=O)C[C@H]1C[C@@]2(C(=O)OC)C(=C[C@H](COCc3ccccc3)O[C@@H]2C)N(Cc2ccc(Cl)cc2Cl)C1=O,8.58% (inactive)
10,Cc1ccc(NC(=O)C(c2ccccc2)N2CCN(C(=O)c3ccco3)CC2)cc1 (configuration not stated),4.43% (inactive)
11,COC(=O)[C@]12C[C@H](CC(=O)N3CCN(C(=O)C4CC4)CC3)C(=O)N(Cc3ccc4c(c3)OCO4)C1=C[C@H](C(C)(C)C)O[C@@H]2C,1.7% (inactive)
12,C=CCNc1nc(N)c(C(=C(C#N)C#N)c2ccccc2)s1,35.8% (active)
13,COc1ccc(C(CNC(=O)c2cccc(NS(=O)(=O)c3ccc(C)c(F)c3)c2)N2CCCC2)cc1 (configuration not stated),2.37% (inactive)
14,C=CCCC(=O)Nc1nc(C)c(-c2csc(Nc3ccc(Cl)cc3)n2)s1,31.7% (inactive)
15,Cc1cc(C)c2nc(-c3cccnc3)cc(C(=O)Nc3ccc(S(=O)(=O)Nc4onc(C)c4C)cc3)c2c1,80.4% (active)
16,COc1ccc(-c2cc(-c3nnc(SCc4ccc([N+](=O)[O-])cc4)n3N)[nH]n2)cc1,9.69% (inactive)
17,Cc1cc2nc(-c3ccco3)c(Cc3cccc(F)c3)n2c(C)c1Br,37% (active)
18,O=C(N[C@@H](Cc1c[nH]c2ccccc12)C(=O)O)OCC1c2ccccc2-c2ccccc21,59.4% (active)
19,CC(=O)C1(C(=O)Nc2nccs2)CC(c2ccccc2C(F)(F)F)=NO1 (configuration not stated),2.46% (inactive)
20,CC[C@@H](C)[C@H](NC(=O)CCc1c(C)c2cc3c4c(oc3c(C)c2oc1=O)CCCC4)C(=O)O,36.8% (active)
21,CC1CCN(C(=O)c2ncn3c2C(=O)N[C@@H](C)C3)CC1,1.9% (inactive)

row,SMILES,inhibition
1,Cc1cc(C)c(C#N)c(SCc2ccc3c(c2)OCO3)n1,4% (inactive)
2,CC1=C(C(=O)Nc2cc(C)ccn2)C(c2cnn(C)c2)C2=C(CC(c3ccccc3)CC2=O)N1 (configuration not stated),-6.66% (inactive)
3,O=C(CSc1nc2ccccc2n1Cc1ccccc1)NNC(=S)Nc1ccccc1,31.7% (inactive)
4,C[C@H](C(=O)N(C)c1ccccc1)[C@@H](O)c1ccc2ccccc2c1,1.73% (inactive)
5,CCN1CCN(C(=O)N[C@@H](C(=O)N[C@@H]2C(=O)N3C(C(=O)O)=C(CSc4nnnn4C)CS[C@H]23)c2ccc(O)cc2)C(=O)C1=O,8.44% (inactive)
6,COC(=O)C1=C(C)N(Cc2cccc(C(F)(F)F)c2)C(=NCc2ccccc2)NC1c1ccccc1C(F)(F)F (configuration not stated),4.41% (inactive)
7,CC(C)CNC(=O)OCc1cn(Cc2ccc(F)cc2)nn1,0.38% (inactive)
8,CCn1cc(C(=O)N2CCN(C3CCCCC3)CC2)c2cc(OC)c(OC)cc2c1=O,-10.2% (inactive)
9,CCc1nnc(NS(=O)(=O)c2ccc(NC(=S)NC(=O)c3cccs3)cc2)s1,59% (active)
10,O=C1NC(=O)C2C1C(c1ccc([N+](=O)[O-])cc1)=NN2Cc1ccccc1 (configuration not stated),10.9% (inactive)
11,CN(C)S(=O)(=O)c1cccc(C(=O)N/N=C\c2ccco2)c1,3.29% (inactive)
12,Cc1ccc(S(=O)(=O)N2[C@@H](c3cccc(Cl)c3)C(C(=O)O)=CC[C@H]2c2ccc(Cl)c(Cl)c2)cc1,25.1% (inactive)
13,COc1ccccc1-c1nnc(NC(=O)c2ccc3ncsc3c2)o1,10.6% (inactive)
14,CCOC(=O)C1=C(O)/C(=C/c2cc(C)n(-c3ccccc3)c2C)N=C1C,8.38% (inactive)
15,COc1ccc(Cl)cc1NC(=O)COC(=O)C(CC(C)C)N1C(=O)C2CC=CCC2C1=O (configuration not stated),-0.39% (inactive)
16,COc1ccc(C#CCNCc2ccc(OC)cc2OC)cc1,7.62% (inactive)
17,Cc1c(CCC(=O)N[C@@H](CC(C)C)C(=O)O)c(=O)oc2c(C)c3oc4c(c3cc12)CCCC4,38.4% (active)
18,CCOC(=O)C1CSCCS(=O)(=O)N1Cc1ccc(Cl)cc1 (configuration not stated),1.28% (inactive)
19,COc1ccc(S(=O)(=O)NC(C)c2ccccc2)cc1C(=O)N1CCCCC1 (configuration not stated),-7.44% (inactive)

# Reference: PubChem BioAssay AID651821 (The Scripps Research Institute Molecular Screening Center, 2012)
